# Results filed as inconclusive are left out. Entries that show only a call come without a potency. A number with no mark means an inactive call. Calls of active or inactive are those of the source. The call rests on the fitted dose curve; in most records, active means well fitted curve in the direction sought with a large enough effect; inconclusive means small, poorly fitted or top-dose-only effect, or another doubt; inactive means no such curve, though single readings can be large; an effect the other way counts as inactive or inconclusive.
# Experiments:
# [1] = P-glycoprotein substrates identified in KB-8-5-11 adenocarcinoma cell line, qHTS therapeutic library screen (AID 1346987); further: nearly all actives have a fitted effect of over 65% in size; on activity change, negative = cytotoxicity: series mostly up to about 44 µM
# Method in brief: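 Steps: plate 500 KB-8-5-11 cells/well in DMEM + 10% FCS (colchicine removed); pin compounds in dose-response; incubate 72 h, 37 degree C, 5% CO2; add CellTiter-Glo, 5 min; read luminescence.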
# [2] = test system: Zika virus NS2B-NS3 protease (linked construct); assay: Primary screen NINDS Rhodamine qHTS for Zika virus inhibitors (AID 1347160); further: nearly all actives have a fitted effect of over 55% in size
# Method in brief: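 Percent inhibition, normalized to uninhibited and enzyme-free controls, is fitted to a 4-parameter Hill equation. Fluorescence change comes from a 15-min cleavage of 1.5 microM bis-peptide Rhodamine110 substrate by 25 nM linked NS2B-NS3 at room temperature.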
Structure (SMILES),Potency [1],Potency [2],outcome [1],"activity change, negative = cytotoxicity [1]"
CC(=O)Nc1cccc2c1c(Sc1ccc(Cl)cc1)c(C)n2CC(=O)O,inactive,inactive,,
CC(C)c1ccc2c(c1)C(O)CC1C(C)(C(=O)O)CCCC21C (stereo not drawn),inactive,inactive,,
C[C@@H]1O[C@@H](O[C@H]2[C@H](O)[C@@H](O)[C@H](OC(=O)[C@]34CCC(C)(C)C[C@H]3C3=CCC5[C@@]6(C)CC[C@H](O[C@@H]7O[C@H](C(=O)O)[C@@H](O)[C@H](O)[C@H]7O)C(C)(C)C6CC[C@@]5(C)[C@]3(C)CC4)O[C@@H]2CO)[C@H](O)[C@H](O)[C@H]1O (stereo partly drawn),,inactive,inactive [at 9.29 µM],
OC[C@H]1O[C@@H](OCCc2ccccc2)[C@H](O)[C@@H](O)[C@@H]1O,inactive,inactive,,
C=C1CC[C@@H]2[C@](C)(CO)[C@H](O[C@@H]3O[C@H](CO)[C@@H](O)[C@H](O)[C@H]3O)CC[C@@]2(C)[C@@H]1C/C=C1/C(=O)OC[C@H]1O,inactive,inactive,,
C=C1C(=O)O[C@@H]2/C=C(\C)CC/C=C(\C(=O)O[C@@H]3O[C@H](CO)[C@@H](O)[C@H](O)[C@H]3O)CC[C@@H]12,inactive,inactive,,
COc1ccc(OC2OC(CO[C@@H]3O[C@@H](C)[C@H](O)[C@@H](O)[C@H]3O)C(O)C(O)C2O)cc1OC (stereo partly drawn),inactive,inactive,,
O=C(Nc1cc(-c2ccccc2)nn1-c1ccccc1F)c1ccc([N+](=O)[O-])cc1,inactive,inactive,,
CC1OC(OC2C(OC(=O)[C@]34CCC(C)(C)C[C@H]3C3=CCC5[C@@]6(C)CC[C@H](OC7OC(C(=O)O)C(O)C(O)C7O)C(C)(C)C6CC[C@@]5(C)[C@]3(C)CC4O)OC(CO)C2O)C(O)C(O)C1OC1OCC(O)C(O)C1O (stereo partly drawn),,inactive,,7.83% [at 9.29 µM]

# Reference: PubChem BioAssay (NCATS)
